We go through 40 compounds from PubChem BioAssay (EPA / NIEHS).

Molecules are shown by their SMILES. The source made the active and inactive calls. The calls were made as follows: active = hit-call score of the fitted dose curve at least 0.9, where 1 is the maximum; inactive = score below 0.9.

This experiment is described as follows: ATG_AP_2_CIS: Attagene CIS-FACTORIAL HepG2 Assay for human Activator Protein 2 (AP-2) (AID 2282932). The settings on record: HepG2 AP-2 cis-reporter, Attagene transcription factor profiling; actives raise or lower the signal. On the procedure:
ATG_CIS is a cell-based, multiplexed-readout assay that uses HepG2, a human liver cell line, with measurements taken at 24 hours after chemical dosing in a 24-well plate.ATG_AP_2_CIS is one of 52 assay component(s) measured or calculated from the ATG_CIS assay. It is designed to make measurements of mRNA induction, a form of inducible reporter, as detected with fluorescence intensity signals by Reverse transcription polymerase chain reaction (RT-PCR) and Capillary electrophoresis technology.Data from the assay component ATG_AP_2_CIS was analyzed into 1 assay endpoint. This assay endpoint, ATG_AP_2_CIS, was analyzed with bidirectional fitting relative to DMSO as the negative control and baseline of activity. Using a type of inducible reporter, measures of mRNA for gain or loss-of-signal activity can be used to understand the reporter gene at the transcription factor-level as they relate to the gene TFAP2A and TFAP2B and TFAP2D. Furthermore, this assay endpoint can be referred to as a primary readout, because this assay has produced multiple assay endpoints where this one serves a reporter gene function. To generalize the intended target to other relatable targets, this assay endpoint is annotated to the dna binding intended target family, where the subfamily is basic helix-turn-helix leucine zipper.
Human liver HepG2 cells are transiently transfected with multiple reporter transcription units (MRTUs) in 6-well plates using FuGene 6 reagent (Roche; 3 ml FuGene/1 mg DNA). The MRTU constructs are regulated by a cis-regulating element (promoter). […] A major difference between the CIS and TRANS system is that in CIS activities of endogenous TFs are measured, whereas the TRANS assay evaluates changes in activities of exogenous, chimeric NR-Gal4 proteins. […] At the end of 24 hour incubation, total RNA was isolated using TriZol reagent (Invitrogen). The isolated RNA is then reverse-transcribed using oligo(dT) primer and Mo-MLV reverse transcriptase (Invitrogen) with DNAse I (Ambion) treatment for 30 min. The one-tenth of the produced cDNA was amplified by PCR using Taq DNA polymerase (Invitrogen) and two reporter sequence-specific primers. The PCR products were fluorescently labeled by primer extension with 6-arboxyfluorescein (6-FAM) 5'-labeled reporter sequence-specific primer (2 min at 95 C, 20 s at 68 C and 10 min at 72 C) and these products were digested with 5U of HpaI (New England Biolabs) for 2h at 37 C. The fragments were purified using Qiaquick PCR columns (Qiagen), analyzed on an ABI 3130xL genetic analyzer (Applied Biosystems) with peak positions identified by using a set of X-rhodamine (ROX)-labeled MapMarker1000 molecular weight standards (BioVentures). The raw capillary electrophoresis data was processed using Attagraph software (Attagene).
As for `CCN(CC)C(=O)Cl`, the outcome was inactive.

As for `C1CCC(NC2CCCCC2)CC1`, the result was inactive. The result for `CC(C)CCCCCCOC(=O)c1ccccc1C(=O)OCCCCCCC(C)C` reads “inactive”; that for `Cc1cc(Cl)ccc1O[C@H](C)C(=O)O`, “inactive”; that for `OCc1ccco1`, “inactive”. The result for `NNC(=S)NN` reads “inactive”; that for `Nc1ccc(Cl)cc1C(=O)c1ccccc1`, “inactive”; that for `C[C@]12CCC(=O)C[C@@H]1CC[C@@H]1[C@@H]2CC[C@]2(C)[C@@H](O)CC[C@@H]12`, “inactive”.

Turning to `Clc1ccc(COC(Cn2ccnc2)c2ccc(Cl)cc2Cl)cc1` (stereo not given), the outcome was inactive.

As to `CC(C)c1ccc(CO)cc1`, the outcome was inactive. Turning to `C=CC#N`, the call was inactive. The same measure for `COc1ccccc1OC`: “inactive”; for `COc1cc2c(cc1OC)[C@@]13CCN4CC5=CCO[C@H]6CC(=O)N2[C@H]1[C@H]6[C@H]5C[C@H]43`: “inactive”; for `O=S(=O)(c1ccc(Cl)cc1)c1ccc(Cl)cc1`: “inactive”.

`CC1(C)CCC(Cc2ccc(Cl)cc2)C1(O)Cn1cncn1` (stereo not given): the compound was classed as inactive. With `O=C(O)C(Cl)(Cl)Cl`, the call was inactive. The result for `O=Cc1cccc(Oc2ccccc2)c1` reads “inactive”; that for `O=[N+]([O-])c1c(Cl)c(Cl)cc(Cl)c1Cl`, “inactive”.

As for `Cl/C=C/Cl`, the outcome was inactive.

Regarding `CCCCOCCOC(C)=O`, the result was inactive.

As to `ClC1(Cl)C2(Cl)C3(Cl)C4(Cl)C(Cl)(Cl)C5(Cl)C3(Cl)C1(Cl)C5(Cl)C24Cl` (stereo not given), the call was inactive. The same measure for `Cc1ccccc1N`: “inactive”; for `COP(=S)(OC)Oc1c(Cl)cc(C)cc1Cl`: “inactive”. The result for `CCOP(=S)(OCC)SCCS(=O)(=O)CC` reads “inactive”; that for `CC(C)(c1ccccc1)c1ccc(O)c(C(C)(C)c2ccccc2)c1`, “inactive”.

`O=C(Cc1ccccc1)c1ccccc1`: the compound was called inactive.

Take `CC(C#N)CCC#N` (stereo not given): the call was inactive. The same measure for `N#CN=C(N)N`: “inactive”; for `Cl/C=C\C[N+]12CN3CN(CN(C3)C1)C2`: “inactive”. The same measure for `CCC(=O)C(CC(C)N(C)C)(c1ccccc1)c1ccccc1` (stereo not given): “inactive”; for `O=C(Cl)c1ccc(Cl)cc1`: “inactive”. The same measure for `COP(=S)(OC)Oc1ccc(S(=O)(=O)N(C)C)cc1`: “inactive”; for `Clc1ccc(C2(Cn3cncn3)CC(Br)CO2)c(Cl)c1` (stereo not given): “inactive”.

With `CNC(=O)O/N=C/C(C)(C)S(C)=O` (stereo not given), the compound was called inactive. For the compound `CC(C)(OO)c1ccccc1`, the compound was classed as inactive. The result for `CC(C)c1cccc(C(C)C)c1O` reads “inactive”. The result for `CC(=O)C(Cl)C(=O)N(C)C` (stereo not given) reads “inactive”.

For `CC(C)C1CCC(Cc2ccc(Cl)cc2)C1(O)Cn1cncn1` (stereo not given), the result was inactive. The result for `O=C/C=C/c1ccccc1` reads “inactive”. As for `COC(=O)c1sccc1S(=O)(=O)NC(=O)Nc1nc(C)nc(OC)n1`, the compound was classed as inactive.
